Measurements as given in PubChem BioAssay.
The source made the active and inactive calls.

Key:
Albumin (Bos taurus) = Albumin (Bos taurus) (UniProt P02769); assay: compounds binding labelled BSA control protein – biochemical, small-molecule microarray, Alexa647 label, 635/667 nm fluorescence, artefact control for SMM control protein annotation, profiling panel (AID 1118); details: BSA-A647 binding, fluorescence 635 nm, higher = more signal;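 further: score merges 667 nm emission intensity and signal-to-noise per printed compound spot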
Albumin (Bos taurus), sequence (P02769 whole entry, looked up): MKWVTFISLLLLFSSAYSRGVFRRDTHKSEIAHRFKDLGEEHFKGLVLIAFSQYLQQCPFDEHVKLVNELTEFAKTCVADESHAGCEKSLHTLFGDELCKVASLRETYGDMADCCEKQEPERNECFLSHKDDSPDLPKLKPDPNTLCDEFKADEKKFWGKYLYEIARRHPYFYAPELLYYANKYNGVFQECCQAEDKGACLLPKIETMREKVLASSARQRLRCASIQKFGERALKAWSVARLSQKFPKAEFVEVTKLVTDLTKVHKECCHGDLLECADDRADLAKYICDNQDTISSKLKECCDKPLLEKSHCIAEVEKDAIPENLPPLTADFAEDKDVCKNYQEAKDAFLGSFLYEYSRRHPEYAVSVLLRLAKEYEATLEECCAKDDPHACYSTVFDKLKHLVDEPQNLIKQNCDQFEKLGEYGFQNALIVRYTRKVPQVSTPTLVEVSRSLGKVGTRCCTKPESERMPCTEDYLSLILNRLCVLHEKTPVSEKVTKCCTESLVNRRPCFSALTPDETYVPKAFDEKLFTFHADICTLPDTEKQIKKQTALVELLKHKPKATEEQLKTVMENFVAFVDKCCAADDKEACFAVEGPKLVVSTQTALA

[1] = probe aXIP binding to arrayed compounds – biochemical, NeuroSMM set, 635/667 nm fluorescence, primary screen (AID 1119); details: small-molecule microarray, higher = more signal, called active from +8 up or from −8 down;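 further: probe is the protein aXip251-270 applied at 1 µg/mL to compound-printed slides; binding of probe to printed compounds measured as 667 nm fluorescence plus signal to noise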
[2] = probe aNOTCH3 binding on compound microarray – biochemical, small-molecule microarray, 635/667 nm fluorescence, primary screen (AID 1120); details: higher = more signal;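 further: probe is a biotin-tagged antibody raised against NOTCH3 rather than NOTCH3 protein; score merges spot fluorescence near 667 nm with spot signal to noise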
[3] = probe aNOTCH2 binding on compound microarray – biochemical, small-molecule microarray, 635/667 nm fluorescence, primary screen (AID 1121); details: higher = more signal;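 further: score merges feature fluorescence read at 667 nm with its signal to noise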
[4] = target: Carbonic anhydrase 2 (Homo sapiens) (UniProt P00918); assay: compounds binding carbonic anhydrase 2 – biochemical, small-molecule microarray, Alexa647-labelled CAII, profiling panel (AID 1122); details: CAII-A647 binding fluorescence, higher = more signal
[5] = COS7 lysate on small-molecule microarray, probe aHis, 635 nm (AID 1123); details: COS7 cell lysate, fluorescence, higher = more signal;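 further: z-score combines 667nm fluorescence intensity with signal-to-noise per printed compound spot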
[6] = probe aLAP1 signal on lysate-treated microarray – cell lysate, small-molecule microarray, COS7 lysate, primary screen (AID 1124); details: probe aLAP1, fluorescence, higher = more signal;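 further: lysate comes from COS7 cells expressing LAP1 and is applied at 0.3 µg/mL; score merges spot fluorescence near 667 nm with signal-to-noise over triplicate slides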
Sam68 (KHDRBS1) = assay: compounds binding KHDRBS1 protein – biochemical, small-molecule microarray, 635 nm fluorescence, primary screen (AID 1125); details: higher = more signal;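 further: score merges 667 nm channel intensity with signal to noise over triplicate slides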
[7] = system: Chordin-like protein 2 (CHRDL2); assay: compounds binding chordin-like 2 – biochemical, small-molecule microarray, 635 nm fluorescence, primary screen (AID 1126); details: fluorescence 635 nm, higher = more signal;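 further: printed compound slides probed with Chrdl2 protein at 4 µg/mL for 1 h at 4 C; score merges 667 nm emission intensity with signal to noise over three replicate slides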
[8] = target: Concanavalin-A (Canavalia ensiformis) (UniProt P02866); assay: compounds binding concanavalin A lectin – biochemical, small-molecule microarray, Alexa647 label, 635 nm, artefact control for SMM control protein annotation, primary screen (AID 1127); details: ConA-A647 binding fluorescence, higher = more signal;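 further: z combines 667 nm emission intensity with signal-to-noise across three replicate slides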
Concanavalin-A (Canavalia ensiformis), sequence (P02866 whole entry, looked up): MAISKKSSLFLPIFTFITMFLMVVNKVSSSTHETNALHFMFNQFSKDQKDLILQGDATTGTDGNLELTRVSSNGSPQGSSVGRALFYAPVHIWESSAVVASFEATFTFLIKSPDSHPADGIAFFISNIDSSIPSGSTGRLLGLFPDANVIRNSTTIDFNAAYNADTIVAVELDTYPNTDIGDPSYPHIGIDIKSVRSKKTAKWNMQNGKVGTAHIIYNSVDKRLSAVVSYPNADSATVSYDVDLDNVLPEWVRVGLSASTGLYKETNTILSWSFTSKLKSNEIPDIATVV

[9] = compounds binding Alexa647 anti-His antibody – biochemical, small-molecule microarray, 635 nm fluorescence, artefact control for SMM control protein annotation, primary screen (AID 1128); details: higher = more signal;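 further: score merges feature fluorescence with signal-to-noise for each printed compound spot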
[10] = system: Human papillomavirus type 1a E7 protein (residues 1-88); assay: HPV1a E7 small-molecule binders, primary screen, biochemical, small-molecule microarray, residues 1-88, 635 nm (AID 1129); details: small-molecule microarray binding, fluorescence 635 nm; higher = more signal
[11] = target: Focal adhesion kinase 1 (Homo sapiens) (UniProt Q05397); assay: PTK2 protein binding on printed compound slides – biochemical, small-molecule microarray, 635/667 nm fluorescence, BSA, DTT, primary screen (AID 1130); details: 635 nm fluorescence, higher = more signal;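 further: composite of spot emission at 667 nm and signal to noise over triplicate slides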
Focal adhesion kinase 1 (Homo sapiens), sequence (Q05397 whole entry, looked up): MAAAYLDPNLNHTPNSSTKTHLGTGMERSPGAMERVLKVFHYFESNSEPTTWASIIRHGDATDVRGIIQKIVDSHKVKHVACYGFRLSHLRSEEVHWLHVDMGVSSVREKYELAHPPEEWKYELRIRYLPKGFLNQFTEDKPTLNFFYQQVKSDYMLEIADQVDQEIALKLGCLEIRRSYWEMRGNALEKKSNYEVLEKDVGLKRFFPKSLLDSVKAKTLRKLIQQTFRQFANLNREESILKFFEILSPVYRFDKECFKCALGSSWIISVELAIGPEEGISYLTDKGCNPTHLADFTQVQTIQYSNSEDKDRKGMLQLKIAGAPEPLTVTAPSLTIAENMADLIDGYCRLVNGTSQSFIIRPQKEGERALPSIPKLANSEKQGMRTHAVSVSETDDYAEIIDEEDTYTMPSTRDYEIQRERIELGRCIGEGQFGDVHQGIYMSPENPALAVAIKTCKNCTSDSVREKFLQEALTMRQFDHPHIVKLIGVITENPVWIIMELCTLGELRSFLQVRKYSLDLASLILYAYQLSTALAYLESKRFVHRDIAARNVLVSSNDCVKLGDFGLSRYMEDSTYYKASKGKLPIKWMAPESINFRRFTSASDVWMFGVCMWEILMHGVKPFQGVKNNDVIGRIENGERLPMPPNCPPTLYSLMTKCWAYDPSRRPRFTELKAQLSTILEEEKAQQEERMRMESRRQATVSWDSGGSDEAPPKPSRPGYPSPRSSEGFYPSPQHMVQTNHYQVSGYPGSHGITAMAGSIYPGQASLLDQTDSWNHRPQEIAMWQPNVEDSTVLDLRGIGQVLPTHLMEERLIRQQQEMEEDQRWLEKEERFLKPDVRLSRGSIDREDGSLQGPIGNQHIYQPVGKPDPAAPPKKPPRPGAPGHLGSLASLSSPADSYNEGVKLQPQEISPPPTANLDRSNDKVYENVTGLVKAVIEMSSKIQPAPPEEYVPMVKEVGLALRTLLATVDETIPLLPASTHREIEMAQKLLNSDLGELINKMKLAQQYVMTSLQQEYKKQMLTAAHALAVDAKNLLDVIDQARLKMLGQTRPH

[12] = system: Fibrinogen (Alexa647-labelled); assay: Alexa647-fibrinogen binding to printed small molecules – biochemical, small-molecule microarray, 635/667 nm fluorescence, artefact control for SMM control-protein annotation, profiling panel (AID 1131); details: fibrinogen-A647 binding fluorescence, higher = more signal;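 further: z-score merges 667 nm fluorescence with per-spot signal-to-noise over triplicate slides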
[13] = target: Follistatin (Homo sapiens) (UniProt P19883); assay: FST protein binding to printed compounds – biochemical, small-molecule microarray, 635/667 nm fluorescence, primary screen (AID 1132); details: 635 nm fluorescence, higher = more signal
Follistatin (Homo sapiens), sequence (P19883 whole entry, looked up): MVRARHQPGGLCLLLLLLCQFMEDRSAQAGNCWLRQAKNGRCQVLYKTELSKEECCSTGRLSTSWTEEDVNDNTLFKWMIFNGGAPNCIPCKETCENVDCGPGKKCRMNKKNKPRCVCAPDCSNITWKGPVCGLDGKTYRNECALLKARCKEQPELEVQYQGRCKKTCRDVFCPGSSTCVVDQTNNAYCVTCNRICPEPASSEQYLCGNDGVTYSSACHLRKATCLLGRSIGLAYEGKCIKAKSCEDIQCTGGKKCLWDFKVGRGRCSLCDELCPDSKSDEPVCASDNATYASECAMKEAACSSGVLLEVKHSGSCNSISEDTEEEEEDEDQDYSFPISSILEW

[14] = target: Fibroblast growth factor 2 (Homo sapiens) (UniProt P09038); assay: basic fibroblast growth factor binding to printed compounds – biochemical, small-molecule microarray, 635/667 nm fluorescence, primary screen (AID 1133); details: FGF2, fluorescence 635/667, higher = more signal
Fibroblast growth factor 2 (Homo sapiens), sequence (P09038 whole entry, looked up): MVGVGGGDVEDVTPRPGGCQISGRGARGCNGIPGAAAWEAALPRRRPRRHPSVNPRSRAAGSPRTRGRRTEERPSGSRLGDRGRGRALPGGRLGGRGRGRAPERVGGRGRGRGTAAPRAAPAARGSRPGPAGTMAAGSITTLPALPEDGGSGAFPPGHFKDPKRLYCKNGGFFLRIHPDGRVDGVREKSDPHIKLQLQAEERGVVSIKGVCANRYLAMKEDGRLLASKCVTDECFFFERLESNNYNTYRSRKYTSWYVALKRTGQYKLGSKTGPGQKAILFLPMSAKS

[15] = JC-1 mitochondrial potential readout, lung cancer cells – cell-based, A549, JC-1 fluorescence, basal, 24 h, 100 nL, profiling panel (AID 1138); details: higher = more signal;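 further: A549 lung adenocarcinoma cells under basal conditions with no added stimulus; test concentration not given here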
Lefty1 = Lefty1 protein binding to printed compounds – biochemical, small-molecule microarray, 635/667 nm fluorescence, primary screen (AID 1139); details: fluorescence 635/667, higher = more signal
[16] = system: wheat germ agglutinin (Triticum aestivum), Alexa647-labelled; assay: Alexa647-WGA lectin binding to printed small molecules – biochemical, small-molecule microarray, 635/667 nm fluorescence, artefact control for SMM control-protein annotation, profiling panel (AID 1140); details: WGA-A647 binding, 635 nm fluorescence, higher = more signal;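 further: score merges 667 nm feature emission with signal to noise over triplicate slides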
[17] = target: Luciferin 4-monooxygenase (Photinus pyralis) (UniProt P08659); assay: inhibition of purified Photinus pyralis luciferase – biochemical, luminescence, purified enzyme, 2006 set, primary screen (AID 1141); details: purified firefly luciferase, SteadyGlo luminescence, 30 min; higher = more signal, called active from +8 up or from −8 down;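 further: cell-free assay with purified firefly luciferase at 100 ng per well in PBS; test concentration not given here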
Luciferin 4-monooxygenase (Photinus pyralis), sequence (P08659 whole entry, looked up): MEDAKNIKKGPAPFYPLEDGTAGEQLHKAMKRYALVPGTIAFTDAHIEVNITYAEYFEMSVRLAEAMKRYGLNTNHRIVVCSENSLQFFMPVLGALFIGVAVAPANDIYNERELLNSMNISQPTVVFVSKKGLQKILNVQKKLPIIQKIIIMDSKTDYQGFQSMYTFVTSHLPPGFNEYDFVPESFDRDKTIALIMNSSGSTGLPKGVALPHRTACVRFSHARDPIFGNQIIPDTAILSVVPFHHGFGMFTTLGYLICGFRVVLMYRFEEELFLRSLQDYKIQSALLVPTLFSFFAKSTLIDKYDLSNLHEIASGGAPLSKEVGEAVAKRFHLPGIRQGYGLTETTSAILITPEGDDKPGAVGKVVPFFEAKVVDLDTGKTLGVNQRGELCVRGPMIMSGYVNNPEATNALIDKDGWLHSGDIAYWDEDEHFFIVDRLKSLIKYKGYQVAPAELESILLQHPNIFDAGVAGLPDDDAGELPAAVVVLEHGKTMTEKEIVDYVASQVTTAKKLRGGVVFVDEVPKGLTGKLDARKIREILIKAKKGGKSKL

Structure (SMILES) | composite z-score (Albumin (Bos taurus)) | composite Z-score [1] | composite z-score [2] | composite z-score [3] | composite z-score [4] | composite z-score [5] | composite z-score [6] | composite z-score (Sam68 (KHDRBS1)) | composite z-score [7] | composite z-score [8] | composite z-score [9] | composite z-score [10] | composite z-score [11] | composite z-score [12] | composite z-score [13] | composite z-score [14] | z-score [15] | composite z-score (Lefty1) | composite z-score [16] | z-score [17]
O=C1NC(=O)C2C1C=CC(C(O)c1cccc3ccccc13)N2Nc1ccc(Cl)cc1Cl (stereo not given) | 0.205 | -0.288 (inactive) | 0.0496 | 0.0915 | 0.358 | 2.12 | 0.818 | 0.762 | -0.155 | 1.07 | 1.92 | 1.16 | 0.442 | 0.838 | 0.425 | -0.517 | -1.28 | -0.734 | 0.758 | 0.0698 (inactive)
O=C1NC(=O)C2C1C=CC(C(O)CCc1ccccc1)N2Nc1ccc(Cl)cc1Cl (stereo not given) | 0.709 | 0.118 (inactive) | -0.142 | 0.345 | 0.79 | 2.25 | 0.925 | 0.969 | -1.3 | -0.0165 | 0.371 | 1.18 | 1.11 | 0.363 | 0.0611 | -0.83 | -0.267 | -0.556 | 1.07 | 0.369 (inactive)
Cc1ccc(S[C@]2(C(=O)O)CC(=O)N(C3Cc4ccccc4C3)[C@@H]2c2ccc(CO)cc2)cc1 | 0.0322 | 0.736 (inactive) | -0.102 | -0.057 | 0.727 | 2.65 | 0.826 | 0.667 | -1.8 | -0.458 | 3.14 | 0.246 | 0.583 | -0.428 | -0.987 | -0.306 | 0.225 | -0.889 | -0.339 | -0.675 (inactive)
CCC(CC)C(O)C1C=CC2C(=O)N(c3ccccc3)C(=O)C2N1Nc1ccc(C(C)C)cc1 (stereo not given) | 0.682 | 0.15 (inactive) | 0.213 | 0.197 | 0.691 | 2.24 | 0.359 | 1.3 | -0.0149 | 0.922 | 0.489 | 1.22 | 0.902 | 0.978 | 1.01 | 0.524 | -0.202 | 0.0342 | 1.08 | -1.58 (inactive)
C=CCOC(=O)[C@H]1[C@@H]2C(=O)O[C@@H](c3ccccc3)[C@@H](c3ccccc3)N2[C@@H](c2ccc(OCCOC(=O)[C@@H]3C[C@@H]4C(=O)N[C@@H](CCCCNC(C)=O)C(=O)N4[C@@H]3c3ccc(O)cc3)cc2)[C@]12C(=O)Nc1ccc(I)cc12 | -0.689 | 1.53 (inactive) | 0.108 | 0.0083 | 0.631 | 1.69 | 0.719 | 1.29 | 1.01 | 0.764 | 1.66 | 1.21 | 0.736 | 0.468 | 1.32 | 1.49 | -1.38 | 0.752 | 0.0621 | -0.875 (inactive)
Cc1cc(C)c(C(O)C2C=CC3C(=O)N(c4ccccc4)C(=O)C3N2Nc2ccc(C(C)C)cc2)c(C)c1 (stereo not given) | 0.585 | 0.904 (inactive) | 0.331 | 0.0557 | 0.712 | 2.78 | 0.8 | 1.29 | -0.545 | 1.18 | 1.11 | 1.26 | 1.22 | 1.02 | 0.811 | 0.375 | 0.178 | -0.138 | 1.39 | -0.197 (inactive)
CCCC[C@@H](O)C1=C(COc2ccccc2)C[C@H]2C(=O)N(C)C(=O)[C@H]2[C@H]1CO | -0.261 | -0.191 (inactive) | -0.201 | -0.173 | -0.482 | -0.61 | -0.357 | -0.501 | 0.103 | -0.425 | 0.0713 | -0.231 | 0.713 | -0.247 | 0.129 | -0.16 | 0.708 | 0.0695 | -0.488 | -0.475 (inactive)
COCCOC(=O)N1C(=O)[C@@]2(c3cc(C#CC4=CCCCC4)ccc31)[C@H](c1ccccc1OCCO)N1[C@H](c3ccccc3)[C@H](c3ccccc3)OC(=O)[C@H]1[C@@H]2C(=O)N1CCCCCCC1 | -0.0107 | 0.181 (inactive) | -0.582 | -0.26 | 0.592 | 2.23 | 0.22 | 1.34 | 0.323 | 0.592 | 0.778 | 1.22 | 0.724 | 0.767 | 1.24 | 1.14 | -0.433 | 0.277 | 0.405 | -0.22 (inactive)
COc1cc(OC)c(C(O)C2C=CC3C(=O)N(C)C(=O)C3N2NC(=O)OC(C)(C)C)cc1Br (stereo not given) | 0.881 | 0.182 (inactive) | 0.398 | 0.354 | 0.584 | 3.05 | 0.91 | 1.3 | -0.251 | 1.09 | 0.476 | 1.29 | 0.776 | 1.03 | 1.25 | 0.128 | -0.942 | 0.42 | 1.23 | -0.996 (inactive)
[N-]=[N+]=Nc1ccccc1C[C@]1(C(=O)N2CCOCC2)N=C(c2ccc(OCCCO)cc2)O[C@H]1c1ccccc1 | 0.806 | 0.339 (inactive) | -0.0902 | -0.204 | 0.627 | 1.99 | 0.221 | 1.36 | 0.764 | 1.15 | 2.06 | 1.21 | 0.3 | 0.905 | 1.42 | 1.81 | 2.81 | 0.435 | 1.2 | -2.31 (inactive)
O=C(NCCCCCNC(=O)/C(Cc1ccccc1)=N/O)OCc1ccccc1 | -0.0396 | -0.136 (inactive) | -0.165 | -0.195 | -0.162 | -0.564 | 0.148 | -0.0603 | 0.366 | -0.485 | 0.0971 | 0.0944 | 0.433 | 0.106 | 0.27 | 0.003 | 0.552 | 0.289 | -0.0398 | 0.209 (inactive)
